According to PubChem BioAssay (NCI):
About 83,000 compounds went through this panel and 20% of them were active in at least one assay; those are over-represented in the sample as a whole.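 Assay: single dose, 48 h. Readout: percent growth (0 = no net growth; negative = cell death). Active: <10.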 A number with no mark means an inactive call. Calls of active or inactive are those of the source.

System: U251 CNS
Test: NCI-60 one-dose screen, 48 h (100 = growth as untreated, 0 = no growth, -100 = all killed)
Settings: 10 µM unless noted

Row | Structure (SMILES) | growth
1 | Cc1ccc(-c2csc(NC(=O)CN3CCN(c4cc5c(cc4F)c(=O)c(C(=O)O)cn5C4CC4)CC3)n2)cc1 | 7.62% (active)
2 | CCOC(=O)c1c(C)c2c(n1C)CSc1cc(C(=O)c3ccccc3)c(=O)[nH]c1-2 | 97.8% [100 µM]
3 | CC(=O)N(N=Nc1ccccc1)c1cccc2ccccc12 | 81.7%
4 | Cc1ccc(-c2nc(/C=C3/C(=O)Nc4ccccc43)c3ccccn23)cc1 | 85.2%
5 | CC(C)c1ccc(NC(=O)Nc2ccc(NC(=O)CCCC(=O)NOCc3ccccc3)cc2)cc1 | 85.6%
6 | C=C(C)[C@@H]1CC[C@]2(C(=O)OC)CC[C@]3(C)[C@H](CC[C@@H]4[C@@]5(C)C/C(=C/NC(N)=S)C(=O)C(C)(C)[C@@H]5CC[C@]43C)[C@@H]12 | 90.7%
7 | COc1ccc(/C=C2\COc3ccc(O)c(O)c3C2=O)cc1 | 12.8%
8 | Clc1ccc(CNc2c3ccccc3nc3ccccc23)cc1 | 46.2%
9 | O=C(Nc1ncc(Cc2ccc(Cl)c(C(F)(F)F)c2)s1)c1ccc2nnsc2c1 | 42.7%
10 | C/C(=C(/c1ccc(Cl)cc1)c1ccc(OCCN2CCCC2)cc1)c1ccc(Cl)cc1 | 68.6%
11 | CC(C)CCNC(=O)Cn1cccc(NC(=O)OCc2ccccc2)c1=O | 101%
12 | Cc1nc2sc(C(=O)Nc3ccccc3)c(N)c2cc1C(=O)c1ccccc1 | 25.4%
13 | COC(=O)c1c2c(c(C)[n+]([O-])c1C)C(=O)C(NCc1ccc(Cl)cc1)=CC2=O | 57.2%
14 | CCOC(=O)c1cn2ncnc(Oc3ccc(NC(=O)NC4CCCCC4)c(Cl)c3)c2c1C | 49.3%
15 | CS(=O)(=O)c1cccc(-c2c(-c3cccc(OS(N)(=O)=O)c3)nc3sccn23)c1 | 100%
16 | O=C(NNc1nccc(Nc2ccc(S(=O)(=O)Nc3ccncc3)cc2)n1)c1ccccc1 | 99.6%
17 | C[C@]12CC[C@@H]3c4ccc(O)c([N+](=O)[O-])c4CC[C@H]3[C@@H]1CCC2=O | 93.2%
18 | O=C(c1ccc(-c2nc(CSc3nc4ccccc4s3)no2)cc1)N1CCSCC1 | 61.6%
19 | CCS/C(Nc1ccccc1)=C(\C#N)C(=O)N/N=C/c1ccc(Cl)cc1Cl | 19.1%
20 | c1ccc(C2=NN[C@H](c3cn(-c4ccccc4)nc3-c3ccccc3)C2)cc1 | 7.2% (active)

Row | Structure (SMILES) | growth
21 | COc1cc(/C=C\c2cc(/C=C\c3ccc(O)c(OC)c3)n(C(=O)COc3ccc(Cl)cc3Cl)n2)ccc1O | 16.3%
22 | Cc1ccccc1NC(=O)c1sc2nc(C)c(C(=O)/C=C/c3ccccc3)cc2c1N | -35% (active)
23 | CC(C)n1cnc2c(=S)nc[nH]c21 | 98.9%
24 | CCOC(=O)/C=C1\S/C(=N\Nc2cc(=O)[nH]c3ccc(Cl)cc23)N(c2ccccc2)C1=O | 89.9%
25 | COc1cc(-c2cc(-c3ccc(N(C)C)cc3)nc(N3CCC(O)CC3)c2C#N)cc(OC)c1OC | 12.9%
26 | CN1C(=O)/C(=C/c2ccc(C(=O)Nc3ncc(Cc4ccc(Cl)cc4)s3)cc2)SC1=S | 61.7%
27 | O=C1c2c(c3c4ccccc4[nH]c3c3ccc4ccccc4c23)C(=O)N1CCN1CCCCC1 | 10.8%
28 | O=c1oc2c(cnc3ccccc32)cc1-c1ccsc1 | 93.3%
29 | Cc1cccc2c1NC(=O)C2(c1ccc(O)cc1)c1ccc(O)cc1 | 90.1%
30 | CC(=O)OCc1nc(C#N)c(N(C)C)o1 | 95.5%
31 | CCN(CC)CCCN1C(=O)c2c(c(C)c3c(oc4cc(O)ccc43)c2C)C1=O | -88.8% (active)
32 | CCOC(=O)c1c(C)nc2c(c1N)CC(=O)N2Cc1cc(F)cc(Cl)c1 | 90.8%
33 | COc1ccc2nc(NC(=O)CSc3nnc4n3S(=O)(=O)c3ccccc3N4C)sc2c1 | 102%
34 | CCOP(=O)(OCC)c1nc(-c2ccccc2)oc1NCc1cccnc1 | 107%
35 | C#CCn1cnc2c(Nc3cccc(NC(=O)C=C)c3)ncnc21 | 88.2%
36 | O=C(COc1ccc(-c2nc3ccccc3[nH]2)cc1)N=Nc1c(O)[nH]c2ccc(Cl)cc12 | -45.1% (active)
37 | c1cc2[nH]ncc2cc1-c1nc2ccc3[nH]ncc3c2c2c1CCCC2 | 15.7%
38 | CCn1c(=S)[nH]c2c(=O)n(C)c(=O)n(C)c21 | 95.9%
39 | C=CCn1c(SCC(=O)Nc2ccc(C(=O)/C=C/c3cc4cc(OC)ccc4nc3Cl)cc2)nnc1-c1ccc(Br)cc1 | 82.5%
40 | O=C1c2cccc3cccc(c23)C(=O)N1N1C(=O)c2cccc3c(N4CCOCC4)ccc(c23)C1=O | 90.7%
